Assay [1] is described as follows: NCI Yeast Anticancer Drug Screen. Data for the rad50 strain (AID 155).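 Also: 0% = growth of vehicle-only cultures of the same strain.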 The following applies: S. cerevisiae rad50 strain growth inhibition; at 50.0 µM; hits give high values. In a few lines:
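Vehicle-treated cultures provide the reference for the growth inhibition reported for compound-exposed, repair-deficient yeast.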

Assay [2] is described as follows: NCI Yeast Anticancer Drug Screen. Data for the mec2-1 strain (AID 157). Conditions: S. cerevisiae mec2-1 strain, at 50.0 µM, hits give high values. In a few lines: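 Strain: mec2-1 (DNA repair/cell cycle alteration). Compound exposure, then growth measured; inhibition expressed relative to vehicle.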
The nature of assay [3]: NCI Yeast Anticancer Drug Screen. Data for the sgs1 mgt1 strain (AID 161).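 Also: 0% = growth of cultures given vehicle only.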 Conditions: S. cerevisiae sgs1 mgt1 strain, at 50.0 µM, hits give high values. In a few lines: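 Genetically altered yeast, compound exposure, growth inhibition relative to vehicle.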
Assay [4] in a line: NCI Yeast Anticancer Drug Screen. Data for the cln2 rad14 strain (AID 165).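 Also: 0% = growth equal to vehicle treated cultures.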 The following applies: S. cerevisiae cln2 rad14 strain, at 50.0 µM, hits give high values. In a few lines: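 Compounds are applied to the cln2 rad14 yeast strain, and growth is then compared with that of vehicle-treated cultures to give inhibition.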
The nature of assay [5]: NCI Yeast Anticancer Drug Screen. Data for the bub3 strain (AID 167). Conditions: S. cerevisiae bub3 mutant strain, at 50.0 µM, hits give high values. In a few lines: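 Mutant yeast screening strain plus compound; vehicle-treated cultures serve as the 0% inhibition reference.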
Assay [6] can be described thus: NCI Yeast Anticancer Drug Screen. Data for the mlh1 rad18 strain (AID 175). The following applies: S. cerevisiae mlh1 rad18 strain growth inhibition; at 50.0 µM; hits give high values. In a few lines:
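Read-out is yeast growth inhibition, calculated against vehicle-only controls. The compound was applied to a strain engineered with DNA damage repair alterations.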

Experimental findings from PubChem BioAssay (NCI) are described below.

About 79,000 compounds went through this panel and 15% of them were active in at least one assay; those are over-represented in the sample as a whole. Unmarked numbers belong to inactive results. Calls of active or inactive are those of the source. Rule as the data show it: active = growth inhibition above about 70%; inactive = the rest.

As to `O=C1CCCCc2cccc(O)c21`, the growth inhibition in assay [1] was 2%; in assay [2] it was -3.85%; in assay [3] it was -1.95%; in assay [4], 24.3%; in assay [5], 2.4%; in assay [6], 2.1%.

In the case of `CC/C(=N/N(C)C)C(=O)OC(C)(C)C`, the growth inhibition in assay [1] was -42.9%; in assay [2], -24.6%; in assay [3], -15.8%; in assay [4], -44.6%; in assay [5], 1.35%; in assay [6] it was -4.2%.

Take `S=C(Nc1ccc2ccccc2c1)Nc1ccc2ccccc2c1`: the growth inhibition is 22% in assay [1]; 10.9% in assay [2]; 14.4% in assay [3]; -30.6% in assay [4]; 5.4% in assay [5]; -2% in assay [6].

`CCCCCCCCCCCCCCCCOC(=O)/C=C/c1ccccc1`: the growth inhibition in assay [1] was -8.35%; in assay [2], -2.35%; in assay [3], -7.45%; in assay [4] it was -8.55%; in assay [5] it was -12.3%; in assay [6], 9.1%.

Take `Cc1nc2nn[nH]n2c(=O)c1CCO`: the growth inhibition in assay [1] is 13.2%; in assay [2], 0.15%; in assay [3], 16.2%; in assay [4], 14.2%; in assay [5], -6.95%; in assay [6], -51.6%.

In the case of `O=C(O)/C(=C/c1ccccc1[N+](=O)[O-])c1cccs1`, the growth inhibition in assay [1] is 27.9%; in assay [2] it was 2.25%; in assay [3], 22.6%; in assay [4], 21.1%; in assay [5], -11.3%; in assay [6], 8.9%.

For the compound `COc1ccc(C=Nc2c(O)ccc3c2CCCC3)cc1OC`, the growth inhibition in assay [1] is 9.55%; in assay [2], 4.7%; in assay [3] it was -6.1%; in assay [4] it was -49.3%; in assay [5] it was 1.95%; in assay [6], 14.9%.

Take `Fc1ccc(Nc2cc(F)cc(F)c2)cc1`: the growth inhibition in assay [1] is 22.7%; in assay [2] it was 8.45%; in assay [3], 17.4%; in assay [4] it was 3.2%; in assay [5] it was 10.6%; in assay [6] it was 11.1%.

In the case of `Cc1ccc2c(c1)P(=O)(O)c1cc(C)ccc1O2`, the growth inhibition was -45.4% in assay [1]; -13.2% in assay [2]; 23.6% in assay [3]; 3.2% in assay [4]; -9.6% in assay [5]; -8.55% in assay [6].

As for `COc1ccc2nc(C)c3c(c2c1)C(=O)N(CCCN1CCN(CCCN2C(=O)c4c(C)nc5ccc(OC)cc5c4C2=O)CC1)C3=O`, the growth inhibition in assay [1] is 0.6%; in assay [2], 9.4%; in assay [3] it was -7.5%; in assay [4] it was -25.4%; in assay [5], 2.15%; in assay [6] it was 36.5%.

For `Cc1ccc2nc(N)nc(N)c2c1`, the growth inhibition is -12.9% in assay [1]; 7.15% in assay [2]; -8.4% in assay [3]; 3.25% in assay [4]; -10.6% in assay [5]; -3.8% in assay [6].

Turning to `O=C1c2cc(O)c(O)cc2C(=O)c2cc3c(cc21)OCO3`, the growth inhibition in assay [1] is -38.2%; in assay [2], -5.55%; in assay [3] it was 1.4%; in assay [4], -11.6%; in assay [5], -8.3%; in assay [6] it was -15.9%.

As for `Cc1cccnc1NC=O`, the growth inhibition is -10.7% in assay [1]; -12.2% in assay [2]; -4.8% in assay [3]; -17.6% in assay [4]; -24.7% in assay [5]; -9.7% in assay [6].

On to `c1ccc(C2SCCN2c2ccccc2)cc1` (stereo unspecified), for which the growth inhibition in assay [1] was 9.2%; in assay [2], -0.35%; in assay [3] it was -20.4%; in assay [4], 9.95%; in assay [5] it was 11.8%; in assay [6], -14.4%.

For `CC(=O)Nc1ncc(Sc2ccc([N+](=O)[O-])cc2)s1`, the growth inhibition in assay [1] is -6.5%; in assay [2], -30.9%; in assay [3] it was -8.35%; in assay [4] it was 15.3%; in assay [5] it was -11.8%; in assay [6] it was 5.65%.

For the compound `O=C(NC1CCCCC1)C1C2CC3OC(=O)C1C3C2` (stereo unspecified), the growth inhibition in assay [1] was -10.8%; in assay [2], -19.2%; in assay [3], 37.1%; in assay [4] it was -27.6%; in assay [5], 20.5%; in assay [6], -10.1%.

Regarding `O=C(c1ccccc1)c1ccccc1C(=O)c1ccccc1`, the growth inhibition was 77% (active) in assay [1]; 25.6% in assay [2]; 54% in assay [3]; -43% in assay [4]; 70.4% (active) in assay [5]; 52% in assay [6].

With `OC(CNC1CCCCC1)(c1ccccc1)c1ccccc1`, the growth inhibition in assay [1] was -11.2%; in assay [2], -8.35%; in assay [3] it was 13.9%; in assay [4], 10.8%; in assay [5], 30.2%; in assay [6] it was -20.6%.

As for `CCCCCNC(=O)c1cccc(C)c1`, the growth inhibition in assay [1] is -11.1%; in assay [2], -13.2%; in assay [3], -7.65%; in assay [4] it was -13.6%; in assay [5] it was -25.4%; in assay [6], -1.2%.

Consider `CC1=NN(C(=O)Nc2ccccc2)C(=O)C2CCC(=O)N12` (stereo unspecified), for which the growth inhibition in assay [1] was -6.3%; in assay [2], -4.55%; in assay [3] it was -3.55%; in assay [4], 3.85%; in assay [5], -1%; in assay [6] it was -8.1%.

Consider `CC(=O)NC(CCCCN(Cc1ccccc1)C(=O)N(C)N=O)C(=O)NCc1ccccc1` (stereo unspecified), for which the growth inhibition was 0.3% in assay [1]; -6.7% in assay [2]; 24.4% in assay [3]; -0.15% in assay [4]; -22.9% in assay [5]; -6.4% in assay [6].
